# From PubChem BioAssay
# CtBP-E1A inh: qHTS Assay for Inhibitors of the CtBP/E1A Interaction; CtBP / adenovirus E1A interaction (AlphaScreen); AlphaScreen GST-E1A/His-CtBP binding, 1536-well; hits give low values; activity change, % (no concentration beside the values); hit rate 0.49% among 340,000; AID 651724, 2012; in the data active = activity change below about -65%; inconclusive = mostly about -30% to -63%; also: % is scaled to controls: 0 for no effect and ±100 for the full control effect
#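 Homogeneous bead-based format: GST-tagged E1A captured on glutathione donor beads, His-tagged CtBP on nickel acceptor beads; compounds precede bead addition by 2 h at 37 °C.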
# Six1-Eya2 blk: qHTS Assay for Inhibitors of the Six1/Eya2 Interaction; hit rate 0.56% among 360,000; AlphaScreen GST-Six1/His-Eya2 binding, biochemical; hits give low values; AID 651725, 2012; activity change, % (no concentration beside the values); in the data active = activity change below about -65%; inconclusive = mostly about -30% to -63%; also: % is scaled to controls: 0 for no effect and ±100 for the full control effect
#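 AlphaScreen luminescence read after one hour at 37 °C in darkness. Pin-transferred compounds met GST-Six1 and His-Eya2 protein (5X stock 250 nM/500 nM) plus glutathione donor and Ni-chelate acceptor beads (5X, 50 ug/mL).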
# L3MBTL1 inh-1: qHTS Assay for the Inhibitors of L3MBTL1 | hit rate 0.66% among 230,000 | Potency, µM (titrated, usually from 57.1 µM), without a hit: at the highest dose activity, negative = inhibition, most hits filed as inhibitors | AID 485360, 2010 | Lethal(3)malignant brain tumor-like protein 1 (Homo sapiens), Q9Y468 | AlphaScreen L3MBTL1–H3K9me1 peptide binding; also: potency is read from the fitted curve at half-maximal effect; % is scaled to controls: 0 for no effect and ±100 for the full control effect; nearly all actives have a fitted effect of over 60% in size
#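 Read-out is AlphaScreen signal from streptavidin donor and nickel chelate acceptor beads (10 ug/mL final each) bridging L3MBTL1 (50 nM) and biotinylated K9-monomethylated H3(1-15) peptide (75 nM), after 30 min compound exposure at room temperature.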
# KDM4E inh: qHTS Assay for Inhibitors of Human Jumonji Domain Containing 2E (JMJD2E); JMJD2E catalytic domain, FDH-coupled NADH fluorescence (FDH is formaldehyde dehydrogenase); Potency, µM (highest dose often 57.1 µM), for inactives: top-dose activity change, negative = inhibition, usual class: inhibitors; Lysine-specific demethylase 4E (Homo sapiens), B2RXH2; hit rate 1.6% among 230,000; active = well fitted inhibition curve with a large enough effect, not every such curve was filed as active; inconclusive = small, poorly fitted or top-dose-only effect, or another doubt; inactive = no such curve, though single readings can be large or run the other way;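 also: potency is read from the fitted curve at half-maximal effect; 0% = wells with enzyme and -100% = buffer wells without enzyme; nearly all actives have a fitted effect of over 50% in size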
# Target sequence (B2RXH2 1-337 limits assumed): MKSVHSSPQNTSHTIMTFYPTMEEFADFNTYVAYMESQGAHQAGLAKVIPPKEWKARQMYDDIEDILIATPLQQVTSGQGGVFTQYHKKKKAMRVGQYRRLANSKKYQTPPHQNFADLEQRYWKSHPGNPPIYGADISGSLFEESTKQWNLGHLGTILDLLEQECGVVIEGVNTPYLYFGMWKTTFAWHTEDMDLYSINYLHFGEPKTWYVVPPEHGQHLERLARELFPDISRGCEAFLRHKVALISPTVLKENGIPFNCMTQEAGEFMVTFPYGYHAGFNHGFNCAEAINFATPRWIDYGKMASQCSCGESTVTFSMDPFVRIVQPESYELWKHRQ
# L3MBTL1 inh-2: qHTS Assay for the Inhibitors of L3MBTL1: Hit Validation | shares compounds with L3MBTL1 inh-1 | L3MBTL1 methyl-lysine binding inhibition, biochemical qHTS | Potency, µM, usual class: inhibitors | hit rate 91% among 500 | AID 540279, 2011; also: potency is read from the fitted curve at half-maximal effect; nearly all actives have a fitted effect of over 70% in size
# AlphaScreen ctr2: qHTS Assay for the Inhibitors of L3MBTL1: Hit Validationin AlphaScreen Counterscreen | shares compounds with L3MBTL1 inh-1 | AlphaScreen counterscreen, signal inhibition | Potency, µM (top dose mostly 57.1 µM), for inactives: at the top dose activity change, negative = inhibition, most hits filed as inhibitors | 500 tested, under 10 active; also: potency is read from the fitted curve at half-maximal effect; 0% is about no effect
# An asterisk follows results filed as active; ? = inconclusive; . = no result given. Only a selection was taken, and hits are over-represented in it overall. Unless noted, calls follow the shape of the dose curve; as a rule, active = well fitted curve in the direction sought with a large enough effect; inconclusive = small, poorly fitted or top-dose-only effect, or another doubt; inactive = no such curve, though single readings can be large; an effect the other way counts as inactive or inconclusive.
SMILES,CtBP-E1A inh,Six1-Eya2 blk,L3MBTL1 inh-1,KDM4E inh,L3MBTL1 inh-2,AlphaScreen ctr2
O=C1NC(=O)N(c2cccc(Cl)c2)C(=O)/C1=C\c1ccc(Sc2nc3ccccc3[nH]2)o1,2.6,?,31.6µM*,?,26.7*,-7.8%
N[C@H](CP(=O)(O)O)C(=O)O,.,.,.,-0.1%,.,.
CCN1C[C@]2(C)CC[C@H](OC)[C@]34C5C[C@@H]6CC[C@@](O)(C5C(=O)O6)C(C13)[C@@H](OC(=O)c1ccccc1)C24,.,.,.,7.9%,.,.
CN1CCC2(CC1)NC(=O)C1=C(CN(C)CC1)N2,-1.6,-2.5,28.2µM*,-2.9%,?,-0.5%
Cc1cccc(OCCn2cccc2/C=C2/C(=O)NC(=O)N(Cc3ccco3)C2=O)c1,-3.3,-29.3,20µM*,-22.2%,?,?
COc1ccc(CCN)cc1O,1.8,-3.8,.,1.7%,.,.
COc1ccc(/C=C2/C(=O)N(Cc3ccco3)C(=O)N(C(C)C)C2=O)cc1,.,0.3,?,?,.,.
COc1ccc(C(=O)N2CCC3(CC2)OCCO3)cc1,-8.8,6.3,-3.9%,.,.,.
O=C1NC(=O)N(c2ccccc2F)C(=O)/C1=C/c1ccc(Sc2nc3ccccc3[nH]2)o1,2.9,?,?,?,.,.
Clc1ccc(C2=CCC[C@H]3CC[C@@H]2N3)cn1,.,.,.,-8.6%,.,.
O=C1NC(=O)N(Cc2ccco2)C(=O)/C1=C/c1ccc(-c2cccc([N+](=O)[O-])c2)o1,0.2,?,28.2µM*,?,3.36*,-21.0%
CC(C)N1C(=O)/C(=C/C=C/c2ccco2)C(=O)N(Cc2ccco2)C1=O,10.7,?,31.6µM*,-28.0%,4.74*,-25.1%
CC(=O)OC1CC2C(C)(C)C(O)C=C[C@@]2(C)C2CC[C@]3(C)C(=CC(=O)OC3c3ccoc3)[C@]12C (stereo partly drawn),.,.,.,-6.1%,.,.
CN1[C@@H]2CC[C@H]1CC(OC(c1ccc(F)cc1)c1ccc(F)cc1)C2 (stereo partly drawn),.,.,.,-4.3%,.,.
Cc1cc(/C=C2\C(=O)NC(=O)N(c3cccc(F)c3)C2=O)c(C)n1-c1cc(C(=O)O)cc(C(=O)O)c1,1.3,?,7.94µM*,?,1.5*,-9.9%
COc1ccc(CN2C(=O)NC(=O)/C(=C\c3ccco3)C2=O)cc1,-6.3,-19.7,7.94µM*,-24.9%,2.67*,-23.1%
C=CCN1C(=O)NC(=O)/C(=C\c2ccc(-c3ccccc3[N+](=O)[O-])o2)C1=O,-7.9,-1.8,-5.8%,-23.3%,.,.
O=C(c1ccc2nc(-c3ccco3)c(-c3ccco3)nc2c1)N1CCC2(CC1)OCCO2,-0.1,-1.0,28.2µM*,?,?,-25.6%
NCCc1cc(O)c(O)cc1O,-5.6,?,.,6.31µM*,.,.
